# Screening data (PubChem)
# TGFb SMAD3 inh = blocks TGF-b signaling; AID 588855; HepG2 CAGA-GFP TGF-b/SMAD3 reporter, GFP fluorescence, 18 h; TGF-beta stimulated, 500 pg/mL final; Potency, µM (titrated, usually from 46.1 µM), for inactives: top-dose activity, negative = inhibition, usual class: inhibitors; 1.2% of 410,000 active; note: % is set by controls: 0 for no effect and ±100 for the full control effect; nearly all actives have a fitted effect of over 65% in size
#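 Using HEPG2 CAGA-GFP reporter cells at 1000 cells/well, we pinned test compounds, stimulated with recombinant TGF-beta (500 pg/mL final) and measured total well GFP after 18 h.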
# S2 tox = viability counter-screen for ATXN expression inhibitors | S2 cells (HEK-293 line with an ATXN2-luciferase reporter) viability, CellTiter-Fluor protease fluorescence, 24 h | Potency, µM (series often up to 56.7 µM), actives largely listed as cytotoxic | 0.49% of 400,000 active | AID 651635; note: nearly all actives have a fitted effect of over 40% in size
# HepG2 viability = HepG2 cytotoxicity, counter-screen for TGF-b inhibitors | AID 588856 | HepG2 CAGA-GFP viability, ATP luminescence, 18 h | 0.76% of 410,000 active | Potency, µM (series often up to 46.1 µM), for the others: top-dose activity change, negative = cytotoxicity, hits mostly cytotoxic
#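 HepG2 CAGA-GFP cells (1000/well, DMEM with 1% FBS) received compound, then TGF-beta at 500 pg/mL final, and were incubated 18 hours at 37 degrees C. Viability was read by CellTiter-Glo luminescence. Media-only wells were set as complete cell-killing and DMSO as no toxicity.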
# ATXN2 expr inh = reduces ATXN2 reporter expression in HEK-293 cells; HEK-293 ATXN2-luciferase reporter, luminescence, 24 h; Potency, µM (series often up to 57 µM), for the others: at the top dose activity change, negative = inhibition, most hits filed as inhibitors; 0.72% of 360,000 active; AID 1745845; note: % is set by controls: 0 for no effect and ±100 for the full control effect; nearly all actives have a fitted effect of over 55% in size
#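 ATXN2-luciferase reporter cells (luciferase flanked by upstream and downstream ATXN2 gene portions) were treated 24 h at 37 °C with compounds at up to 57 uM. SteadyGlo luminescence gave expression; GF-AFC fluorescence gave viability.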
# VP16 counter = Gal4-VP16 reporter inhibition counter-screen | Potency, µM (top dose mostly 53.6 µM), inactives show at the top dose activity, negative = inhibition, actives largely listed as inhibitors | 3.5% of 310,000 active | Drosophila S2 Gal4-VP16 UAS-luciferase, luminescence, 20 h | AID 2546;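 note: Gal4-VP16 expression switched on by copper sulfate through the metallothionein promoter; % is set by controls: 0 for no effect and ±100 for the full control effect; nearly all actives have a fitted effect of over 50% in size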
# RORg inh = ROR gamma (mouse) transcription inhibition | 5.4% of 310,000 active | Drosophila S2 Gal4-RORgamma UAS-luciferase reporter, 20 h | P51450 | Potency, µM (titrated, usually from 53.6 µM), without a hit: top-dose activity change, negative = inhibition, hits mostly inhibitors; note: % is set by controls: 0 for no effect and ±100 for the full control effect; nearly all actives have a fitted effect of over 60% in size
# Target sequence (P51450 whole entry, looked up, the tested form may be a part): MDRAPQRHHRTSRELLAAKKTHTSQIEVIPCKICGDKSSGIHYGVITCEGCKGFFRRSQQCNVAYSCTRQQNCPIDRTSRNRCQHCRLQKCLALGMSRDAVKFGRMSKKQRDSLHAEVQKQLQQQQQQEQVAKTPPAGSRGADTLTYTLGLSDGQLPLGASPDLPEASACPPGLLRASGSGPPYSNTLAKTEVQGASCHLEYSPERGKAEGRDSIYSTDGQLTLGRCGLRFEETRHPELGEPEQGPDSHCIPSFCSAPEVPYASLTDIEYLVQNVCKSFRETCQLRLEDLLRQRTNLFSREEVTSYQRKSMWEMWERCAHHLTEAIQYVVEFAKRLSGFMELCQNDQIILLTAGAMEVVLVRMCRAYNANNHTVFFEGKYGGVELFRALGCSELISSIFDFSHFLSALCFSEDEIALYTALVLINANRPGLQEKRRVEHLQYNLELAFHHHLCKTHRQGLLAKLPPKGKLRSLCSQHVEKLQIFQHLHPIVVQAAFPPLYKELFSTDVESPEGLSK
#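 Using a luciferase readout, inhibitors were identified by reduced reporter activity in Drosophila cells coexpressing a copper-inducible Gal4–ROR gamma fusion and UAS-driven Photinus luciferase, incubated 20 hr after 700 uM copper sulfate.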
# Numbers without * were called inactive; i = inactive; ? = inconclusive; / = no result given; [ ] = remark or other dose. Rows were chosen to be rich in hits. Some 6.1% of all compounds tested hit in one or more screens of this group. Calls come from the whole dose curve; as a rule, active = well fitted curve in the direction sought with a large enough effect; inconclusive = small, poorly fitted or top-dose-only effect, or another doubt; inactive = no such curve, though single readings can be large; an effect the other way counts as inactive or inconclusive. Potency is the fitted concentration of half-maximal effect.
SMILES,TGFb SMAD3 inh,S2 tox,HepG2 viability,ATXN2 expr inh,VP16 counter,RORg inh
Cc1sc2nc(-c3ccccn3)[nH]c(=O)c2c1-c1ccccc1,?,/,-12.1%,17.0%[11.3 µM],4.47µM*,1.12µM*
CCOc1ccccc1N(C)C(=O)NCc1noc2ccccc12,?,i,-5.8%,3.6%,/,/
COc1cc(OC)c(NC(=O)c2cc3c(=O)oc4ccc(C)cc4c3s2)cc1Cl,-9.5%,i,9.8%,6.9%,/,/
Cc1cc(NC(=O)c2cc(-c3cccc(OCC(C)C)c3)nc3ccccc23)no1,-0.8%,i,4.8%,-22.7%,-12.3%,-42.4%
CN1C(C(=O)Nc2ccc(C(=O)O)cc2)=C(O)c2ccccc2S1(=O)=O,-3.2%,i,5.62µM*,-1.9%,/,/
S=C(NCCc1ccccc1)Nc1ccc(Br)cc1,?,i,-37.0%,69.7%,?,5.01µM*
COc1ccc(NC(=O)C2CCN(S(=O)(=O)c3ccc4c(c3)CCCC(=O)N4)CC2)cc1Cl,1.0%,i,-6.3%,0.1%,/,/
S=C(NCc1ccco1)Nc1ccc(Cl)cc1,?,i,2.3%,10.5%,?,11.2µM*
OC(CNCc1ccccn1)c1ccccc1 (stereo not given),7.0%,i,-4.8%,6.0%,-0.7%,-14.3%
O=C(CCc1ccc(Oc2cc([N+](=O)[O-])cc([N+](=O)[O-])c2)cc1)N1CCCCCC1,17.8µM*,i,-37.7%,?,?,-33.3%
Cc1ccc(Nc2ncnc3c2cnn3-c2ccccc2)c(C)c1,0.4%,i,-22.8%,41.1%,/,/
Cc1cc(C)n(-c2nc(C)nc(N)n2)n1,-17.4%,i,18.5%,3.8%,-19.1%,14.1µM*
CCC1CN(CCC(=O)N2CCN(c3ncccn3)CC2)Cc2cc(OC)ccc2O1 (stereo not given),/,i,/,/,/,/
COc1ccc(O)c(/C=N/NC(=O)c2cccc(N3CCCC3=O)c2)c1,3.1%,i,-23.0%,?,3.55µM*,3.55µM*
Cc1nnc(N2CCC(C(=O)NCc3cccc(Cl)c3)CC2)c2nn(-c3ccccc3)c(C)c12,11.2µM*,?,-72.8%,?,/,/
CCOC(=O)c1ccc(OCCN2C[C@H](O)[C@@H](O)[C@H](O)[C@H]2CO)cc1,/,i,/,19.4%,/,/
Cc1ccc(C(=O)N/N=C\c2ccc(-c3ccc([N+](=O)[O-])cc3)o2)cn1,-2.4%,i,9.2%,0.7%,-1.8%,?
O=C1/C(=C/c2c[nH]c3ccccc23)CCC/C1=C\c1c[nH]c2ccccc12,53.8%,?,-30.7%,?,?,11.2µM*
Cc1ccc(/C=N/NC(=O)C(O)c2ccccc2)o1 (stereo not given),5.3%,i,-8.5%,0.7%,4.2%,1.7%
Cc1c(Cl)cccc1NS(=O)(=O)c1ccc(NS(=O)(=O)c2ccc3c(c2)OCCO3)cc1,15.8µM*,i,-42.2%,?,/,/
CCc1ccccc1NC(=S)N1N=CCC1c1ccccc1 (stereo not given),15.6%,i,5.2%,11.0%[11.3 µM],7.94µM*,3.16µM*
N#Cc1c2n(c3c(=S)nc[nH]c13)CCCCC2,-16.9%,i,-3.7%,-18.0%,17.8µM*,3.55µM*
c1csc(CCNc2ncnc3sc4c(c23)CCC4)c1,?,?,-54.3%,?,11.2µM*,-42.6%
O=C(NC(=S)NCc1ccco1)c1ccccc1,-1.2%,i,21.2%,-15.4%[11.3 µM],3.2%,13.3%
O=Nc1c(O)n(Cc2ccc(Cl)cc2Cl)c2ccccc12,?,i,5.01µM*,0.7%,?,-36.8%
Cn1cc(CN2CCC(n3nccc3NC(=O)c3ccccc3Cl)CC2)c2ccccc21,?,?,-20.7%,?,-3.3%,-6.5%
CCOC(=O)c1nnn(-c2ccccc2)c1C,6.3%,i,-15.2%,25.5%,12.2%,26.6%
c1ccc(-c2nc(CSc3n[nH]c(-c4cccs4)n3)cs2)cc1,-3.1%,i,-5.4%,-8.5%,4.7%,31.6µM*
O=C(N[C@@H](Cc1ccccc1)C(=O)OCc1ccccc1)c1nc[nH]c1C(=O)N1CCN(c2ccccc2)CC1,?,/,-52.8%,?,?,10µM*
